Consider 93 compounds from PubChem BioAssay AID485317 (Broad Institute, 2010).

The structures appear in SMILES notation. Out of some 290,000 compounds screened, about 11,000 (3.8%) were called active. The sample holds actives, similar compounds and a random draw of the others, so the mix is not that of the screen. Values without a mark were called inactive.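 The calls were made as follows: active = mean replicate inhibition above about 79%, with every replicate also reaching it (limit read from the data); inconclusive = only one of the two criteria met; inactive = mean below limit and not every replicate reaching it.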

For the test, the target named is FAD-linked sulfhydryl oxidase ALR (Homo sapiens) (UniProt P55789). In words: inhibitors of human ALR sulfhydryl oxidase, primary screen, biochemical, H2O2 detection, HRP-luminol luminescence, single point (AID 485317). The settings on record: purified ALR, DTT oxidation, active compounds read high, concentration not given here.
Chain of FAD-linked sulfhydryl oxidase ALR (Homo sapiens) (P55789 whole entry, looked up): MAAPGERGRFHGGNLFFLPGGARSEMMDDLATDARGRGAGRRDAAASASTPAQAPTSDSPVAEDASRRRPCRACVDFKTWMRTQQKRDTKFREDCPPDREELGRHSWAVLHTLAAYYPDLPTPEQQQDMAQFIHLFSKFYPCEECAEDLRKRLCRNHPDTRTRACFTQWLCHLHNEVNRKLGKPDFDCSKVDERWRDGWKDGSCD
Turning to `COCCN(CCOC)S(=O)(=O)NC[C@H]1O[C@@H](n2cnc3c(N)ncnc32)[C@H](O)[C@@H]1O`, the inhibition – broadly, the change of the read-out against control, counted positive when it falls – was 2.26%.

As for `COCC(=O)Nc1ccc(Br)cc1`, the inhibition is -12.4%.

As for `Cc1ccc(N2C(=O)SC(N(CC(=O)O)c3ccc(C)cc3)C2=O)cc1` (stereo not drawn), the inhibition is 0.583%.

For the compound `Nc1ccc(-c2nnc(-c3ccccc3)o2)cc1`, the inhibition is 36.1%.

`Cc1ccc2nc(-c3ccncc3)cc(C(=O)Nc3ccncc3)c2c1`: the inhibition is -3.42%.

Consider `O=C(c1c(Cl)cccc1Cl)N1CCN(c2cccc3[nH]ccc23)CC1`, for which the inhibition is 98.9% (active).

In the case of `O=C(O)c1cc(S(=O)(=O)Nc2ccc3cn[nH]c3c2)ccc1Br`, the inhibition is 42.7%.

As to `COc1cc(/C=C/C(=O)OCC(=O)c2ccccc2)cc(OC)c1OC`, the inhibition is 3.07%.

Consider `CCCc1nnc(SCC(=O)Nc2ccc(C(=O)OCC)cc2)o1`, for which the inhibition is 99.2% (active).

Take `CC[N+](C)(CC)CCC[n+]1c(-c2ccccc2)c2cc(N)ccc2c2ccc(N)cc21`: the inhibition is 90.7% (active).

For the compound `O=C(NCC1CCCO1)c1cc2c([nH]c3ccccc32)c(-c2ccc(F)cc2)n1` (stereo not drawn), the inhibition is 96.9% (active).

For the compound `CCOCc1c(C(=O)N2CCN(Cc3ccc(Br)s3)CC2)oc2ccccc12`, the inhibition is 1.34%.

Regarding `NC(=O)c1c(NC(=O)CSc2nnc(-c3ccco3)n2N)sc2c1CCCC2`, the inhibition is 9.78%.

`CCOC(=O)C1CCN(S(=O)(=O)c2ccc3c(c2)N(C(C)=O)CCO3)CC1`: the inhibition was 25.7%.

`CC(NC(=O)c1ccccc1F)c1cccc2ccccc12` (stereo not drawn): the inhibition is -16.5%.

For `C=CCNC(=S)NNc1ncnc2sc3c(c12)CC(C)(C)OC3`, the inhibition was 98.8% (active).

Consider `CN1CCC(N(C)S(=O)(=O)c2ccc(NC(=O)c3cccc(C#N)c3)cc2)CC1`, for which the inhibition was -3.41%.

Turning to `CN(/N=C/c1ccccc1)C(=S)c1ccccc1`, the inhibition is 12.2%.

Consider `CC(=O)Nc1ccc(NC(=O)COC(=O)C2CCC(C(C)(C)C)CC2)cc1` (stereo not drawn), for which the inhibition was -2.92%.

Take `O=C(Nc1ccccn1)C1CCN(S(=O)(=O)c2ccc3c(c2)OCCO3)CC1`: the inhibition is 1.39%.

Consider `CC(=O)Nc1ccc(S(=O)(=O)Nc2ccc(N3CCOCC3)c(F)c2)cc1`, for which the inhibition is 3.94%.

Regarding `Oc1ccc(N=Nc2nccs2)c(O)c1`, the inhibition is 83.1% (active).

Consider `Cc1ccc(NC(=O)C(C)Sc2nnc(C3CC3)n2C2CC2)cc1S(=O)(=O)N1CCOCC1` (stereo not drawn), for which the inhibition is 96.1% (active).

On to `O=C1CCC/C=C/C[C@@H](CC(=O)N(CCO)Cc2ccccc2)C(=O)NC[C@H](c2ccccc2)O1`, for which the inhibition is 0.972%.

As for `CCOC(=O)c1cccc(NC(=O)CCc2nnc3ccc(N4CCOCC4)nn23)c1`, the inhibition is 26.9%.

Consider `COc1cccc(CNC(=O)CCCC(=O)Nc2cccc([N+](=O)[O-])c2)c1`, for which the inhibition is -3.17%.

In the case of `COc1ccc(S(=O)(=O)N2CCCCC2)cc1NC(=O)COc1ccccc1`, the inhibition was -4.75%.

Turning to `Cc1cccc(OCC(=O)OCC(=O)Nc2ccc(Cl)cn2)c1`, the inhibition was 0.248%.

Consider `Cc1cc(NC(=O)C(C)N2C(=O)c3ccccc3S2(=O)=O)no1` (stereo not drawn), for which the inhibition was 3.27%.

`CCC(C)N(C(=O)CSc1nnnn1-c1ccccc1OC)C1CCS(=O)(=O)C1` (stereo not drawn): the inhibition is 1.16%.

Consider `O=C(COC(=O)c1ccc2ncsc2c1)Nc1ccc(Cl)cc1`, for which the inhibition is 16%.

Take `CC1CCC(NC(=O)CNC(=O)c2ccc3ccccc3c2)CC1` (stereo not drawn): the inhibition is -7.47%.

`COc1ccc(Cl)cc1NC(=O)CN(C)C(=O)c1ccc2n[nH]nc2c1`: the inhibition was 2.11%.

For the compound `Cc1ccc(S(=O)(=O)Nc2nc(C)cc(-n3nc(C)cc3C)n2)cc1`, the inhibition was 7.83%.

For `COc1ccc(CNCCCO)cc1OC`, the inhibition is 1.87%.

For `COc1ccc(-c2c(-c3cc(OC)cc(OC)c3)n(C)c3ccc(-c4ccn[nH]4)cc23)cc1`, the inhibition was -7.81%.

For the compound `Cc1ccccc1-c1cc(C(=O)NCC2CC2)n(CC2CC(c3cccnc3)=NO2)n1` (stereo not drawn), the inhibition is 10.4%.

Consider `Cc1ccc(-c2nnc(Nc3ccc(C(=O)N(C)C)cc3)c3ccccc23)cc1S(N)(=O)=O`, for which the inhibition was -2.47%.

On to `Cc1cc(NC(=O)OC(C)C)ccc1-c1ccc(NC(=O)OC(C)C)cc1C`, for which the inhibition was 91.5% (active).

In the case of `O=C(COC(=O)c1cc(=O)[nH]c2ccccc12)NCc1cccc(Cl)c1`, the inhibition is 1.99%.

With `O=C1OC[C@@H]2CCCN2C(=O)[C@H](CC(=O)N(CCO)Cc2ccccc2)C/C=C\CC[C@@H]1Cc1ccc(F)cc1`, the inhibition is -10.6%.

In the case of `COc1ccc(S(=O)(=O)N(C)C[C@@H]2Oc3ccc(NC(=O)Nc4c(C)noc4C)cc3C(=O)N([C@H](C)CO)C[C@@H]2C)cc1`, the inhibition was -1.21%.

With `CCc1ccc(/C=C2\SC(N3CCOCC3)=NC2=O)cc1`, the inhibition is -8.77%.

In the case of `Cc1cccc(-c2oc3ccc(-c4ccc5c(c4)OCO5)cc3c2C#Cc2cncn2C)c1`, the inhibition was -9.37%.

For the compound `CC(C)c1ccc(/C=C/C(=O)NCCCN2CCOCC2)cc1`, the inhibition was 3.5%.

Regarding `COc1ccc(/C=C/C(=O)c2ccc(OC)cc2O)cc1`, the inhibition is -17.6%.

As for `C=CCSc1ccc(S(=O)(=O)N2CCN(C)CC2)cn1`, the inhibition is 0.831%.

Take `COc1cccc(CC(=O)OCC(=O)NCc2ccc3c(c2)OCO3)c1`: the inhibition was -0.907%.

`COc1ccc(CNC(=O)C2(CC3CC(c4ccccc4)=NO3)CCN(C(=O)c3cccc(O)c3)CC2)cc1` (stereo not drawn): the inhibition is -2.44%.

As for `Cc1cc(NC(=O)CSc2nnc(-c3ccco3)n2N)no1`, the inhibition was -0.748%.

For `CCOc1ccc(C(=O)NCC(=O)N2CCN(c3ccc(C(F)(F)F)cn3)CC2)cc1`, the inhibition was 1.77%.

For the compound `Oc1ccc(-c2onc3ccc(Cl)cc23)cc1`, the inhibition was 81% (active).

For the compound `Oc1ccc(N=Cc2c(O)ccc3ccccc23)cc1`, the inhibition is 99.5% (active).

Turning to `CC(=O)NC12CC3CC(C1)CC(C(=O)N1CCN(C(=O)c4ccco4)CC1)(C3)C2`, the inhibition was -2.95%.

`O=C(NNc1ncnc2c1cnn2-c1ccccc1)c1ccco1`: the inhibition was -5.39%.

On to `COc1ccc(/C=N/Nc2cc(N3CCOCC3)nc(C)n2)c(OC)c1`, for which the inhibition was 32.1%.

Regarding `CCc1cc(-c2n[nH]c(=S)n2CC(C)C)cs1`, the inhibition is 94.7% (active).

`Fc1ccccc1/C=N/Nc1cc(N2CCCCC2)ncn1`: the inhibition was -6.88%.

Turning to `Oc1c(C(c2ccco2)N2CCC3(CC2)OCCO3)sc2ncnn12` (stereo not drawn), the inhibition was -33.4%.

Consider `CCC(C)Cn1c(O)cc2nn(-c3nc4ccccc4s3)c(=O)c-2c1C` (stereo not drawn), for which the inhibition was 98.9% (active).

Consider `Cc1ccc(C(=O)NC2CCCC(C)C2C)cc1S(=O)(=O)N1CCCCC1` (stereo not drawn), for which the inhibition was -6.06%.

Turning to `CCCCCCc1ccc(O)cc1O`, the inhibition is 84.4% (active).

In the case of `c1nnc2c3c4c(sc3ncn12)CCC4`, the inhibition was 45.2%.

On to `CC/C(C)=N/Nc1nc2sc3c(c2c(=O)[nH]1)CC(C)(C)OC3`, for which the inhibition was 15.5%.

Take `CC(OC(=O)/C=C/c1ccccc1)C(=O)Nc1ccc(C(N)=O)cc1` (stereo not drawn): the inhibition was -4.35%.

`O=C(Nc1ccn(Cc2ccccc2)n1)c1n[nH]c([N+](=O)[O-])c1Cl`: the inhibition was 93.5% (active).

On to `Cc1ccc(SC(=O)COc2ccc(C)c(C)c2)cc1`, for which the inhibition was 98.5% (active).

With `Cc1ccccc1N1CCN(CCCOc2ccc3c(C)cc(=O)oc3c2)CC1`, the inhibition is -0.584%.

Regarding `Cc1ccc(C(=O)Nc2ccccc2-c2ccccc2)cc1S(=O)(=O)Nc1ccccc1`, the inhibition is -2.08%.

As for `COc1ccc(Cl)cc1NC(=O)COC(=O)c1ccc(Br)o1`, the inhibition was 3.97%.

As for `COc1ccc(Cl)cc1NC(=O)CCN1CCOCC1`, the inhibition was -5.1%.

For the compound `Cn1c(N)c(C(=O)COC(=O)/C=C/c2cccc(C(F)(F)F)c2)c(=O)n(C)c1=O`, the inhibition was -1.31%.

`CCCC(=O)Nc1ncnc2c1ncn2[C@@H]1O[C@@H]2OP(=O)(O)OC[C@H]2[C@H]1OC(=O)CCC`: the inhibition was -3.4%.

Regarding `O=C(CCNC(=O)c1ccc(Br)cc1)Nc1cccc(S(=O)(=O)N2CCCCC2)c1`, the inhibition was -14.1%.

For the compound `O=C(CN1CCN(S(=O)(=O)c2cccc(Cl)c2)CC1)N1CCCCC1`, the inhibition was 14.4%.

Take `CCOc1ncccc1C(=O)OCC(=O)Nc1cccc(S(=O)(=O)N2CCCCCC2)c1`: the inhibition is 0.144%.

Turning to `O=c1oc2ccccc2cc1-c1csc(Nc2ccc(O)cc2)n1`, the inhibition was 32.6%.

For the compound `O=C(CSc1nc(O)c(Cc2ccccc2)c(=O)[nH]1)Nc1nc2c(s1)CCCC2`, the inhibition is 99.1% (active).

Consider `CCn1c(SCC(=O)Nc2ccc(Br)cc2)nc2sc3c(c2c1=O)CCN(C)C3`, for which the inhibition was 99% (active).

For `Cc1ccc(S(=O)(=O)N2CCN(C)CC2)cc1`, the inhibition is -6.86%.

Regarding `O=c1c2c(nc3n1CCCCC3)sc1c(O)cccc12`, the inhibition is 94.5% (active).

Take `CCCc1nc2ccccc2c(=O)n1NC(=O)c1c(O)c2ccccc2[nH]c1=O`: the inhibition was -6.61%.

In the case of `CCOC(=O)CSC1=C(C#N)C(c2ccco2)C(C(=O)OCc2ccccc2)=C(C)N1` (stereo not drawn), the inhibition was -2.61%.

Turning to `COc1ccc(C(c2nnnn2Cc2cccs2)N2CCN(c3ccccc3)CC2)cc1OC` (stereo not drawn), the inhibition is 8.5%.

As for `CCCCOc1ccc(NC(=O)CSCC(=O)OCC)cc1`, the inhibition was 98.6% (active).

Take `Cc1cc2c(cc1C)NC(c1ccccn1)C1=C(CC(C)(C)CC1=O)N2` (stereo not drawn): the inhibition is 99.2% (active).

For the compound `COc1ccccc1CCNC(=O)C(=O)NCCC1CCCCN1S(=O)(=O)c1cccs1` (stereo not drawn), the inhibition is -56.8%.

`O=C(O)CCC(=O)N(Cc1ccccc1)Cc1ccccc1`: the inhibition was -2.42%.

Take `Nc1nc(-c2ccccc2)cc(-c2ccccc2)n1`: the inhibition is -2.58%.

Take `CC(C)Oc1ccc(C(=O)NCC(=O)Nc2ccc3c(c2)CCC3)cc1`: the inhibition is 1.47%.

Turning to `O=C(COC(=O)c1cccnc1Cl)Nc1ccc(S(=O)(=O)N2CCOCC2)cc1`, the inhibition was -2.58%.

Turning to `Nc1nonc1-n1nnc(C(=O)N/N=C/c2ccccc2O)c1CN1CCCC1`, the inhibition was -0.481%.

Regarding `Cc1ccc(CSCC(=O)N(C)CC(=O)Nc2ccc(C)cc2)cc1`, the inhibition was -0.0315%.
